Common to all, as to assay: DAPPL (digital affinity profiling via proximity ligation, sequencing); 10 mM Tris-HCl pH 7.5, 50 mM NaCl, 1 mM DTT, 4% glycerol, room temperature, 30 min; GST-TFs on glutathione beads, 16-mer random dsDNA library, 0.1% formaldehyde crosslink after washing; high values mean tight binding
Assay [1] has as its target T1, FLI1 (Homo sapiens, UniProt Q01543 1-452).
T1 sequence: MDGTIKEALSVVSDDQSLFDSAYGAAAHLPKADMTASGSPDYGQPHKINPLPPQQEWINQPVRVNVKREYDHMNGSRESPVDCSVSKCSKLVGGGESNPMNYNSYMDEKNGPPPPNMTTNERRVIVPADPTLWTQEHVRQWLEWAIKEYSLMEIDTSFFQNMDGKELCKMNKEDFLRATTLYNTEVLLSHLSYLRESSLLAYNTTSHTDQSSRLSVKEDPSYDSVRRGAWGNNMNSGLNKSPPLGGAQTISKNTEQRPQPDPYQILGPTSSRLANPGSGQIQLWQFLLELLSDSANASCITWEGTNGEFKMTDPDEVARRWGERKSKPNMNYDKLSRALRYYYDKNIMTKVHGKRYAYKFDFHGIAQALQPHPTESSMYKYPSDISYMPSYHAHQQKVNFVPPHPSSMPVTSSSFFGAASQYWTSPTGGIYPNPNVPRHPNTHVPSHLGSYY
To be noted: protein: recombinant; tags: N-terminal GST; dsDNA, one strand shown. The gist of the method:
(§1)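 Pools of DNA-barcoded human transcription factors, expressed in yeast as GST fusions on glutathione beads and combined with a tag-only sample, were incubated with 200 nmole of a 16-mer random double-stranded DNA library. Incubation took 30 min at room temperature in Tris/NaCl/DTT/glycerol buffer and was followed by washing, 0.1% formaldehyde crosslinking, proximity ligation (BsaI/T4 ligase, 1 h, 37 °C), PCR amplification and sequencing on an Illumina NextSeq500. Binding signal is the ratio of a hexamer's read frequency for a factor to its frequency for the tag-only sample.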

Assay [2] concerns the target T2, ELK1 (Homo sapiens, UniProt P19419 1-428).
T2 sequence: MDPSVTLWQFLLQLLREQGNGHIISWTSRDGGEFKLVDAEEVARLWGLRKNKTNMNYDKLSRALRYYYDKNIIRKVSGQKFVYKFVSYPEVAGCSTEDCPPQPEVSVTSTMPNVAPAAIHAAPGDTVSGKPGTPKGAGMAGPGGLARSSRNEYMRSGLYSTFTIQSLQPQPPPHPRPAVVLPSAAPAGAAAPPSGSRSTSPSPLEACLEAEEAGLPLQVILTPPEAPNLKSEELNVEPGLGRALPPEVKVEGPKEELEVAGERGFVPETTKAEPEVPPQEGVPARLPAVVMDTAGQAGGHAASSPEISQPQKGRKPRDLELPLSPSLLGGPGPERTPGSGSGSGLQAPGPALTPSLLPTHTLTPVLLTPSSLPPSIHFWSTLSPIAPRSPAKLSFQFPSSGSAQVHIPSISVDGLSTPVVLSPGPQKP
The settings on record: protein: recombinant; tags: N-terminal GST; dsDNA, one strand shown. The gist of the method:
as §1

The target of assay [3] is T3, GABPA (Homo sapiens, UniProt Q06546 1-454).
T3 sequence: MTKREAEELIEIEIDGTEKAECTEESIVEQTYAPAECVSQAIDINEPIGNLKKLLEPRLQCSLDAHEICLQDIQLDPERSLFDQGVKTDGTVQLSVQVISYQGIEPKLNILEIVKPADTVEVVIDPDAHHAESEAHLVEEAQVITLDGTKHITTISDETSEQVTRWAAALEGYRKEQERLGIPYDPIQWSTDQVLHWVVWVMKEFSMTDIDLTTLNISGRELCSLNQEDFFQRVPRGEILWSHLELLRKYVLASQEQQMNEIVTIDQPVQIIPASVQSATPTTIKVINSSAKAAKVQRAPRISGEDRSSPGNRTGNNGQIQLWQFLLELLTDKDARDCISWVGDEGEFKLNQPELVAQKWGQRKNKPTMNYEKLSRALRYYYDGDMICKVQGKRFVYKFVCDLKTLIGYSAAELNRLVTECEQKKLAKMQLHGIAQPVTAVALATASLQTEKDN
To be noted: protein: recombinant; tags: N-terminal GST; dsDNA, one strand shown. The gist of the method:
as §1

Assay [4] addresses T4, ERG (Homo sapiens, UniProt P11308 1-479).
T4 sequence: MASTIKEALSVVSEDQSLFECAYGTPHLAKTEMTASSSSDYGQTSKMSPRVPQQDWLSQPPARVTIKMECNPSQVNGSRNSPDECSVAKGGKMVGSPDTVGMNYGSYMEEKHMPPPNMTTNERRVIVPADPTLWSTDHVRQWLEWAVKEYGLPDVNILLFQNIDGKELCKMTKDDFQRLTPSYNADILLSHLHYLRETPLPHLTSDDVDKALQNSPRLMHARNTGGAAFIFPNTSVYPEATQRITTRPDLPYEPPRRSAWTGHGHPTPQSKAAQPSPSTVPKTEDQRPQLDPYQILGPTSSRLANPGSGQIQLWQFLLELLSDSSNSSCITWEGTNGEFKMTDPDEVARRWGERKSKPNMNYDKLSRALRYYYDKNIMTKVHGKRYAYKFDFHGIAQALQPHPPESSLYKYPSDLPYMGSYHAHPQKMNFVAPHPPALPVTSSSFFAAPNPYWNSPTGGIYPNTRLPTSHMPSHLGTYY
To be noted: protein: recombinant; tags: N-terminal GST; dsDNA, one strand shown. The gist of the method:
as §1

Assay [5] deals with ELF1 (Homo sapiens, UniProt P32519 1-619). The settings on record: protein: recombinant; tags: N-terminal GST; dsDNA, one strand shown. The gist of the method:
as §1

Assay [6] concerns the target T5, EHF (Homo sapiens, UniProt Q9NZC4 1-300).
T5 sequence: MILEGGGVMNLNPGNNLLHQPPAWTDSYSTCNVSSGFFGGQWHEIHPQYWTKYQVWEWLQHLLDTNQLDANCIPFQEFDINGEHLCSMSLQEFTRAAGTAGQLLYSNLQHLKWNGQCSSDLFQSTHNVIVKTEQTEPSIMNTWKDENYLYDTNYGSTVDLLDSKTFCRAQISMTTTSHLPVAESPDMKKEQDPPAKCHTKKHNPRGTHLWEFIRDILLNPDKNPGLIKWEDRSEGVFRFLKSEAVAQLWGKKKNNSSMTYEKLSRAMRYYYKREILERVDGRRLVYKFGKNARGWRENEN
To be noted: protein: recombinant; tags: N-terminal GST; dsDNA, one strand shown. The gist of the method: as §1

The target in assay [7] is SPI1 (Homo sapiens, UniProt P17947 1-270). To be noted: protein: recombinant; tags: N-terminal GST; dsDNA, one strand shown. The gist of the method:
as §1

Assay [8] concerns the target SPIB (Homo sapiens, UniProt Q01892 1-262). The settings on record: protein: recombinant; tags: N-terminal GST; dsDNA, one strand shown. The gist of the method:
as §1

Assay [9] addresses T6, ELK3 (Homo sapiens, UniProt P41970 1-407).
T6 sequence: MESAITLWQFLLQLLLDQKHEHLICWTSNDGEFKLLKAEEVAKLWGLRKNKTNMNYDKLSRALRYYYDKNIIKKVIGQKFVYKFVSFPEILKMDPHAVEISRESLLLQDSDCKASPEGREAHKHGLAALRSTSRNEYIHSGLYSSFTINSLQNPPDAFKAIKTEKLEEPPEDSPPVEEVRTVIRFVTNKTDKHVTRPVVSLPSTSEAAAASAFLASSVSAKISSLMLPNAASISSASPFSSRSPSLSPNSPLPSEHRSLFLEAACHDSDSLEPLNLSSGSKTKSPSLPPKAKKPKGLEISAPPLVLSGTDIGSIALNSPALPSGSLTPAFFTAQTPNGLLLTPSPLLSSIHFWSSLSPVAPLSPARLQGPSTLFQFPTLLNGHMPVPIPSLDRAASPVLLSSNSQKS
The settings on record: protein: recombinant; tags: N-terminal GST; dsDNA, one strand shown. The gist of the method:
as §1

Assay [10] addresses T7, FEV (Homo sapiens, UniProt Q99581 1-238).
T7 sequence: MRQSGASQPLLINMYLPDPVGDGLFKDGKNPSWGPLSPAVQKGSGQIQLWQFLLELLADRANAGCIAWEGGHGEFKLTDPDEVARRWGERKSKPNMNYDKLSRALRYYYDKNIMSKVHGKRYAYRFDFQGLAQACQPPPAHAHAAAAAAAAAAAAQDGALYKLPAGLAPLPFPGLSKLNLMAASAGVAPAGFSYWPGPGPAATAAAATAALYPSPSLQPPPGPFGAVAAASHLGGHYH
To be noted: protein: recombinant; tags: N-terminal GST; dsDNA, one strand shown. The gist of the method: as §1

Assay [11] has as its target ETV5 (Homo sapiens, UniProt P41161 1-510). The settings on record: protein: recombinant; tags: N-terminal GST; dsDNA, one strand shown. The gist of the method:
as §1

The target in assay [12] is HSF1 (Homo sapiens, UniProt Q00613 1-529). To be noted: protein: recombinant; tags: N-terminal GST; chain copies: 3; dsDNA, one strand shown. The gist of the method:
as §1

Assay [13] addresses T8, SPIC (Homo sapiens, UniProt Q8N5J4 1-248).
T8 sequence: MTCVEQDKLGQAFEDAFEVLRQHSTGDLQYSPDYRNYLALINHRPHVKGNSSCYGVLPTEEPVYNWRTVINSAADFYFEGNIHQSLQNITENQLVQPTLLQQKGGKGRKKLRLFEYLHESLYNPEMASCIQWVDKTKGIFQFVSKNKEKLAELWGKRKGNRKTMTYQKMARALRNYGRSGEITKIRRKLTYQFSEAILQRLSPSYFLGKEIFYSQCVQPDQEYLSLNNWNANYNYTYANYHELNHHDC
The settings on record: protein: recombinant; tags: N-terminal GST; dsDNA, one strand shown. The gist of the method:
as §1

Assay [14] addresses ELF4 (Homo sapiens, UniProt Q99607 1-663). To be noted: protein: recombinant; tags: N-terminal GST; dsDNA, one strand shown. The gist of the method:
as §1

In assay [15] the target is T9, ELK4 (Homo sapiens, UniProt P28324-2 1-405).
T9 sequence: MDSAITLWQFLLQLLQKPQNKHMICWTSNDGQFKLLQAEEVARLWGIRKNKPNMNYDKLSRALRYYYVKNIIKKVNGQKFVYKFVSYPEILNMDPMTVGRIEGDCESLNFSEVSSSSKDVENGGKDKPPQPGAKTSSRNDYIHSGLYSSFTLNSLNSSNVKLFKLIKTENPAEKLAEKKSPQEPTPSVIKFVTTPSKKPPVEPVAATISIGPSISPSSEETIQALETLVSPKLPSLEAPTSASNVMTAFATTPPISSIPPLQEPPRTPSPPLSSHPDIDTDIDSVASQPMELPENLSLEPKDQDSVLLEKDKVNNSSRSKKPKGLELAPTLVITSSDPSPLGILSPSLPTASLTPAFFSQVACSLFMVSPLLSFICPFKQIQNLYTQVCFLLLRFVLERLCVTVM
To be noted: protein: recombinant; tags: N-terminal GST; dsDNA, one strand shown. The gist of the method: as §1

In assay [16] the target is T10, ETV2 (Homo sapiens, UniProt O00321 1-342).
T10 sequence: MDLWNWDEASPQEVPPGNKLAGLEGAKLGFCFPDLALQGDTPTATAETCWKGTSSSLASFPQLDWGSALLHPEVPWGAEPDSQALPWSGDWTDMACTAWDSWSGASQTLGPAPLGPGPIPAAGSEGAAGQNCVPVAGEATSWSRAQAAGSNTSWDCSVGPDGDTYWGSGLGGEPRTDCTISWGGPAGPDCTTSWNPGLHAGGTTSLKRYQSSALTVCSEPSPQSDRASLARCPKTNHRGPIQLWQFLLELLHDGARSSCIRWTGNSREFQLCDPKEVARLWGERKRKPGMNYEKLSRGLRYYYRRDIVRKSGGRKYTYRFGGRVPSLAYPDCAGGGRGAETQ
The settings on record: protein: recombinant; tags: N-terminal GST; dsDNA, one strand shown. The gist of the method:
as §1

Assay [17] deals with T11, ELF3 (Homo sapiens, UniProt P78545 1-371).
T11 sequence: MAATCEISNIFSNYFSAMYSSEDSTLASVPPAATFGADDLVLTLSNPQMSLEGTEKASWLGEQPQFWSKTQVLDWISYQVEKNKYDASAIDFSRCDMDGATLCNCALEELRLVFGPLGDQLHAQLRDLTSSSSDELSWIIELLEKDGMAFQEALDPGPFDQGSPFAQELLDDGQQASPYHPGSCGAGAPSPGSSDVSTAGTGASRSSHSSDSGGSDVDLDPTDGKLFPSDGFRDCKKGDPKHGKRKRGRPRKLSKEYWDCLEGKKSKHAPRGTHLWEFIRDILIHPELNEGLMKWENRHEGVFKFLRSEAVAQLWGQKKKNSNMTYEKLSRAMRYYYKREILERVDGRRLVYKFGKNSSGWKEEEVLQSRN
To be noted: protein: recombinant; tags: N-terminal GST; dsDNA, one strand shown. The gist of the method:
as §1

Assay [18] addresses ETV1 (Homo sapiens, UniProt P50549 1-477). The settings on record: protein: recombinant; tags: N-terminal GST; dsDNA, one strand shown. The gist of the method: as §1

Sequence of HSF1 (Q00613 whole entry): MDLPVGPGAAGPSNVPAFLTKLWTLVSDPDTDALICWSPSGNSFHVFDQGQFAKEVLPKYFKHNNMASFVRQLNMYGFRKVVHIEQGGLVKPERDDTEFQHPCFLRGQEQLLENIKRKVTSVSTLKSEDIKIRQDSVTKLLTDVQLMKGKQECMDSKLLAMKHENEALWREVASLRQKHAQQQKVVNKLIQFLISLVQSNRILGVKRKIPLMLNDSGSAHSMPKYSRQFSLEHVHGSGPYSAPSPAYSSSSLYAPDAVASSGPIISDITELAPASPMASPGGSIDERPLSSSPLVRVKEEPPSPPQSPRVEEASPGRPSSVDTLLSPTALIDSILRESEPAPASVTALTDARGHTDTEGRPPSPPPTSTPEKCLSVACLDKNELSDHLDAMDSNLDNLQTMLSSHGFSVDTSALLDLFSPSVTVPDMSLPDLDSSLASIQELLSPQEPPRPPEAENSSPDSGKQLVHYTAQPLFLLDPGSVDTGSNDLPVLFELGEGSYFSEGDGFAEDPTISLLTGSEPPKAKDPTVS
Sequence of ELF1 (P32519 whole entry): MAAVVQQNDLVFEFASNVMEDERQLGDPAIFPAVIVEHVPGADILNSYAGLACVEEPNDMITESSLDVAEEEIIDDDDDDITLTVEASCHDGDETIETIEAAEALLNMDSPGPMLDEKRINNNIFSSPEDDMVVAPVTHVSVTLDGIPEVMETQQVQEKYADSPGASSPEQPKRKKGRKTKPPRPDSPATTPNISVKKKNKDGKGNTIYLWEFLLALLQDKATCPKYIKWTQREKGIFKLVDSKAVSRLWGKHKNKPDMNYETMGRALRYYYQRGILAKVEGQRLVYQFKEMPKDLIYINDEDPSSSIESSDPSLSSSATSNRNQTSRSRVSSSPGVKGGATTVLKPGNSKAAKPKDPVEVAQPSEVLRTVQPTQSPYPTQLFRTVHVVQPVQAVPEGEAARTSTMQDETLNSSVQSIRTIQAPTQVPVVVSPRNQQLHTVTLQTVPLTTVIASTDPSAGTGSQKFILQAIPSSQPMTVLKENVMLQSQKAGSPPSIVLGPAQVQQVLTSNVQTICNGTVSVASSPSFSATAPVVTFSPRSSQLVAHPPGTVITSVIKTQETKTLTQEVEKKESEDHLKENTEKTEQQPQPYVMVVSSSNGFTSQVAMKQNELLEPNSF
Sequence of ETV5 (P41161 whole entry): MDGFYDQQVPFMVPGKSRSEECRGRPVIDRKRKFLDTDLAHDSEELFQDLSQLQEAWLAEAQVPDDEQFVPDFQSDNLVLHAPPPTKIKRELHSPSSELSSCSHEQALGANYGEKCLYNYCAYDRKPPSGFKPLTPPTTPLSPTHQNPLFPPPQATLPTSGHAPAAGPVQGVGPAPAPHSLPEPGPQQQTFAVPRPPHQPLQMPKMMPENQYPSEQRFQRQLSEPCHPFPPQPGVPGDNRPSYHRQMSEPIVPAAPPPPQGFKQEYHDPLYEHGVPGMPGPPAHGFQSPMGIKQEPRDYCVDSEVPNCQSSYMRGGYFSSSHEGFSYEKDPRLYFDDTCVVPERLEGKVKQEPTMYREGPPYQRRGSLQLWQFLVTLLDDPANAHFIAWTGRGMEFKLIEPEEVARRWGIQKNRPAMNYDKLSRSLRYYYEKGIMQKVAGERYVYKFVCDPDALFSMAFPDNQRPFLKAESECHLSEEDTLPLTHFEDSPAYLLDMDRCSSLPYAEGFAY
Sequence of SPIB (Q01892 whole entry): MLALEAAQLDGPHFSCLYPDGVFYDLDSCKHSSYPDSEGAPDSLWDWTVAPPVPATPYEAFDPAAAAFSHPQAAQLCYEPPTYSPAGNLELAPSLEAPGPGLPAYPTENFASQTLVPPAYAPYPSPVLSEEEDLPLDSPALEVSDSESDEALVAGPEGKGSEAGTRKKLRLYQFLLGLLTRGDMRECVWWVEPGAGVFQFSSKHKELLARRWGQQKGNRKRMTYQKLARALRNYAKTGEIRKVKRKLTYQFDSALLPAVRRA
Sequence of ETV1 (P50549 whole entry): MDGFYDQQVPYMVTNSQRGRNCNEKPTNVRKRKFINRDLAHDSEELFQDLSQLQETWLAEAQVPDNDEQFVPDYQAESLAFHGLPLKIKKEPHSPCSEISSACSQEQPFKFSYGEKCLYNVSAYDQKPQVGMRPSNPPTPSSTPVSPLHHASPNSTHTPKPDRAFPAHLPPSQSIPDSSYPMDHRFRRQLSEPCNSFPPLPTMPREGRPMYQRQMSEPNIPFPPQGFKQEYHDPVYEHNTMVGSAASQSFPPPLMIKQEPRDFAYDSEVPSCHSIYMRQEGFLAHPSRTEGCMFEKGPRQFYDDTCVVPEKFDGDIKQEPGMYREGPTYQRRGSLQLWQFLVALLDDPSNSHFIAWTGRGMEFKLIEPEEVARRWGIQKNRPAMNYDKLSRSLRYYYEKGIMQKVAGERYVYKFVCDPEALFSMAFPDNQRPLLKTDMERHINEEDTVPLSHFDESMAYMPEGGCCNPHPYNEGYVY
Sequence of ELF4 (Q99607 whole entry): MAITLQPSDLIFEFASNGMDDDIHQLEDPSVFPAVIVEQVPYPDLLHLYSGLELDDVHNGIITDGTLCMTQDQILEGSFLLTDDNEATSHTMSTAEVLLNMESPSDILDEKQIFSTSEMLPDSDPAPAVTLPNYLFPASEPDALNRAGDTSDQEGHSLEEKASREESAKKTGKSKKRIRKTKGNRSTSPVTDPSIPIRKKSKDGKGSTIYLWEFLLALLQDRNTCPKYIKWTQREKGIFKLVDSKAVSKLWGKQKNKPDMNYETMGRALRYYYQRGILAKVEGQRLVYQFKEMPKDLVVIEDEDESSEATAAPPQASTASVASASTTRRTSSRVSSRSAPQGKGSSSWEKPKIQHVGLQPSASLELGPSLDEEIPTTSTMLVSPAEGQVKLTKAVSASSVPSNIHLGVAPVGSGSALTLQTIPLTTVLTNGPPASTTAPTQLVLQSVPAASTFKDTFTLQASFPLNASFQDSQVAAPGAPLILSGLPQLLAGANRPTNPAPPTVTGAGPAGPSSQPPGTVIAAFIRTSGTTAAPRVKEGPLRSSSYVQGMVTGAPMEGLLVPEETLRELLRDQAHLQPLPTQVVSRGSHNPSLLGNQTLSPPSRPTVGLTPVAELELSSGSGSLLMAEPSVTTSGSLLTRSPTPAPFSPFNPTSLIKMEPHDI

As to ACTGCC, the binding signal in [1] is 1.47 fold enrichment (6-mer frequency, TF over GST control); in assay [2], 1.44 fold enrichment (6-mer frequency, TF over GST control); in assay [3], 1.44 fold enrichment (6-mer frequency, TF over GST control); in [4], 1.44 fold enrichment (6-mer frequency, TF over GST control); in assay [5] it was 1.42 fold enrichment (6-mer frequency, TF over GST control); in assay [6] it was 1.46 fold enrichment (6-mer frequency, TF over GST control). Further, the binding signal was 1.48 fold enrichment (6-mer frequency, TF over GST control) in assay [7]; 1.41 fold enrichment (6-mer frequency, TF over GST control) in assay [8]; 1.3 fold enrichment (6-mer frequency, TF over GST control) in assay [9]; 1.39 fold enrichment (6-mer frequency, TF over GST control) in assay [10]; 1.38 fold enrichment (6-mer frequency, TF over GST control) in assay [11]; 1.06 fold enrichment (6-mer frequency, TF over GST control) in assay [12]. Further, the binding signal in [13] was 1.61 fold enrichment (6-mer frequency, TF over GST control); in assay [14], 1.39 fold enrichment (6-mer frequency, TF over GST control); in assay [15], 1.31 fold enrichment (6-mer frequency, TF over GST control); in [16], 1.16 fold enrichment (6-mer frequency, TF over GST control); in [17], 1.24 fold enrichment (6-mer frequency, TF over GST control); in assay [18] it was 1.3 fold enrichment (6-mer frequency, TF over GST control).

For the origin of these results see PMC7862700, “An all-to-all approach to the identification of sequence-specific readers for epigenetic DNA modifications on cytosine”.
